In the library only some 3.3% were active in any assay of this set; here they are far more common.
HTT aggregate = mutant huntingtin aggregation inhibition; PC12 HttQ103-GFP aggregates, Acumen cytometry, 40 h; AID 1688; Potency, µM (series often up to 46.1 µM), hits mostly inhibitors; actives 1.1% (n = 220,000); also: nearly all actives have a fitted effect of over 60% in size
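Aggregates are detected as GFP objects 1–25 µm with signal 6 STDEV over background in lysates of induced PC12 cells. These carry Huntingtin exon 1 with 103 glutamines fused to GFP under an ecdysone promoter; compounds titrated.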
PNC inhibitor = perinucleolar compartment assembly inhibition | PC3M PTB-GFP, PNC prevalence imaging, 16 h; active compounds read low | activity change (PNC), negative = inhibition, % at 10 µM | actives 3.1% (n = 140,000) | AID 2417;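 active = readout at or below -70, meaning at least 70% loss of cells showing the perinucleolar compartment, a nuclear body marking cancer cells; inconclusive = readout between -30 and a set limit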
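Read-out is percentage of cells bearing a perinucleolar compartment, from automated 20x imaging of fixed, Hoechst-stained PC3M PTB-GFP cells. Cells were seeded 4 h, then exposed 16 h to compound (23 nl of library stock) in duplicate plates.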
IMPase inh = IMPase inhibition in cells; 120,000 tested, under 10 active; inhibition (IP1 accumulation), % at 46.1 µM; CHO-M1 cells, IP1 accumulation, HTRF TR-FRET ratio; AID 901; active = well fitted curve in the direction sought with a large enough effect in the signal ratio, not every such curve was filed as active; inconclusive = small, poorly fitted or top-dose-only effect, or a change in a side signal; inactive = no such curve, though single readings can be large or run the other way; the % refers to the signal ratio;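 also: cells stimulated with carbachol in lithium chloride buffer; higher means more IMPase inhibition seen as more IP1 and lower FRET ratio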
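In this qHTS, compounds (final up to 46 uM) act on CHO-M1 cells that are then activated through the M1 receptor with carbachol, in pH 7.4 buffer containing 50 mM LiCl, for 30 min. IP1 accumulation is quantified by the IP-One immunoassay.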
HTT ATP protect = protects HTT-Q103 PC12 cells, measured by ATP; PC12 HTT-Q103 induced, cytoprotection, ATP luminescence, 40 h; Potency, µM (top dose mostly 56.4 µM), hits mostly activators; actives 0.14% (n = 230,000); AID 1471; also: nearly all actives have a fitted effect of over 45% in size
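PC12 cells with ecdysone-inducible HTT exon 1 Q103-GFP, induced with 100 nM tebufenozide and co-treated with library compounds in a dose series (1536-well, 1500 cells/well). Cytoprotection read as ATP content by ATPlite luminescence.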
NPSR antag = neuropeptide S receptor (human) antagonism, cAMP; Q6W5P4; CHO-NPSR cells, cAMP TR-FRET, antagonist mode; Potency, µM (doses to about 38.3 µM), usual class: inhibitors; actives 1% (n = 220,000); AID 1461; also: nearly all actives have a fitted effect of over 50% in size
ALOX12 inhib = 12-hLO (ALOX12) enzyme inhibition; actives 0.12% (n = 150,000); purified 12-hLO, xylenol orange hydroperoxide absorbance; Potency, µM (doses to about 57.1 µM), hits mostly inhibitors; also: nearly all actives have a fitted effect of over 55% in size
Target sequence (P18054 whole entry, looked up): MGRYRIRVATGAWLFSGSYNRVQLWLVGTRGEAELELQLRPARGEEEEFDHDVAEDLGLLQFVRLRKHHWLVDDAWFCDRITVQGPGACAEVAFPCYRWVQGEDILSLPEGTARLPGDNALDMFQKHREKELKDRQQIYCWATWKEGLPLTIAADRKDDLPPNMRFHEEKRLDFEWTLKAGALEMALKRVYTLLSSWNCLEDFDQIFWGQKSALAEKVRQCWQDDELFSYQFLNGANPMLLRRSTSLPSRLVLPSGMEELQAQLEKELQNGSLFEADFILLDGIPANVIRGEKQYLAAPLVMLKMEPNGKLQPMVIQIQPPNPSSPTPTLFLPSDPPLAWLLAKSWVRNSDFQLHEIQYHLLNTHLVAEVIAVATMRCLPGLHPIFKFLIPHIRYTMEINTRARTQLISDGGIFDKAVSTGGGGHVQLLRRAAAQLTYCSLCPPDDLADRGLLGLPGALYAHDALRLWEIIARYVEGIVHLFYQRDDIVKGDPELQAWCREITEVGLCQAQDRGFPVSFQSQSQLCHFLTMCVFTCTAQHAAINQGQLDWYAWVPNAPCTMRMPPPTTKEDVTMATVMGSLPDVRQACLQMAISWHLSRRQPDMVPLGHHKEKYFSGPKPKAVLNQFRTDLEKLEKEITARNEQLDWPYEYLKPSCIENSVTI
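Hydroperoxide output read as Fe(III)-xylenol orange absorbance, 573-to-405 nm ratio, after 30 min reaction with 40 uM arachidonic acid. Enzyme: 150 nM purified human 12hLO, 15 min compound preincubation; 25 mM Hepes pH 7.0, room temperature.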
Large screens that a line does not name were inactive. Unless noted, calls follow the shape of the dose curve; as a rule, active = well fitted curve in the direction sought with a large enough effect; inconclusive = small, poorly fitted or top-dose-only effect, or another doubt; inactive = no such curve, though single readings can be large; an effect the other way counts as inactive or inconclusive.

O=C(NNC(=O)C(c1ccccc1)c1ccccc1)c1ccccn1	HTT aggregate 10µM (no result: IMPase inh)
O=[N+]([O-])c1cccc2ccc(/C=C/c3ccc(F)cc3)nc12	PNC inhibitor -114 (no result: IMPase inh)
Cc1ccccc1C(=O)Nc1ccc(-c2nc3ccc(C(=O)c4ccccc4)cc3[nH]2)cc1	HTT aggregate 11µM
Cc1cc(Cl)ccc1NC(=S)NCCCO	none (no result: IMPase inh)
CCN(CC)CCCNCC(=O)Nc1ccc(OC)c(Cl)c1	none (no result: PNC inhibitor, IMPase inh, ALOX12 inhib)
CC(C)(C)C1CCC2(CC1)C(C#N)=C(SCC(=O)NC1CCCCC1)NC(=O)C2C#N (stereo not drawn)	HTT aggregate 11µM
O=C(c1cccnc1)c1cccnc1	PNC inhibitor -123.8 (no result: IMPase inh, HTT ATP protect)
Cc1onc(-c2ccccc2Cl)c1C(=O)Nc1nnc(-c2ccc(Cl)cc2Cl)s1	HTT aggregate 35.5µM, PNC inhibitor inconclusive, IMPase inh inconclusive
CCCOc1nc2c(c(=O)n(C)c(=O)n2C)n1Cc1cccc2ccccc12	HTT aggregate 13µM
Cc1ccc(-n2c(C)cc(C(=O)COC(=O)C3=NNC(=O)CC3)c2C)cc1	PNC inhibitor inconclusive, IMPase inh inconclusive
Cc1cc(C)nc(N/N=C2/CCCC/C2=C\c2ccccc2)n1	HTT aggregate 4.5µM (no result: PNC inhibitor, IMPase inh, ALOX12 inhib)
O=C(Nc1nnc(C2CCCC2)s1)C1CCC1	PNC inhibitor -127
O=C(O)c1ccccc1C(=O)Nc1ccc(-c2csc(-c3ccccc3)n2)cc1	PNC inhibitor -98.4
Cc1ccc(OCC2Cn3c(nc4c3c(=O)[nH]c(=O)n4C)O2)cc1 (stereo not drawn)	PNC inhibitor -103
Cc1ccc(Cn2c3ccccc3c3cn[nH]c(=O)c32)cc1	PNC inhibitor -108.4
O=C(N/N=C/c1cc(Cl)cc([N+](=O)[O-])c1O)c1ccccc1NS(=O)(=O)c1cccs1	none (no result: PNC inhibitor, IMPase inh, ALOX12 inhib)
COc1ccc(OC)c(NC(=O)C2=C(C)Nc3ncnn3C2c2cccs2)c1 (stereo not drawn)	HTT aggregate inconclusive, PNC inhibitor inconclusive
Cc1ccc2c(CC(=O)OCc3csc(C)n3)coc2c1	PNC inhibitor -100.0
CCCCNC(=O)c1onc(CSc2ccccc2C)c1C(=O)O	none
O=C(COc1ccccc1[N+](=O)[O-])Nc1ccc(NC(=O)c2cc3ccccc3o2)cc1	none (no result: HTT aggregate, PNC inhibitor, IMPase inh, HTT ATP protect, ALOX12 inhib)
COc1ccc(Oc2ccc(/C=C/C(=O)c3ccc(O)cc3)cc2[N+](=O)[O-])cc1	HTT aggregate 12.6µM, PNC inhibitor -113.4, NPSR antag inconclusive (no result: IMPase inh, HTT ATP protect)
Cc1ccccc1/C=N/NC(=O)Cn1cnc([N+](=O)[O-])n1	none
CCCCCCCCCCCCC/C=C/[C@@H](O)[C@H](CO)NCCCCCCCC	none (no result: HTT aggregate, PNC inhibitor, IMPase inh, NPSR antag)
N#CCCn1c(=O)c(-c2ccccc2)nc2cnc(N3CCNCC3)nc21	HTT ATP protect inconclusive (no result: HTT aggregate, PNC inhibitor, IMPase inh, NPSR antag)
Cc1nc(Nc2ccc(Cl)cc2Cl)sc1C(=O)Nc1ccccc1	HTT aggregate inconclusive, PNC inhibitor inconclusive
O=C(Nc1cccnc1)c1c(F)c(F)c(F)c(F)c1F	PNC inhibitor -106.5, HTT ATP protect inconclusive
COc1cccc([C@@H]2Oc3ccc(Br)cc3C(=O)[C@H]2OC(=O)NS(=O)(=O)c2ccc(C)cc2)c1	none (no result: HTT aggregate, PNC inhibitor, IMPase inh, NPSR antag, ALOX12 inhib)
O=C1c2cccc3c([N+](=O)[O-])c(O)cc(c23)C(=O)N1Nc1ccccc1	none (no result: PNC inhibitor, IMPase inh, ALOX12 inhib)
CC(=O)c1ccc(NC(=O)COC(=O)c2ccccc2N=Nc2ccc(N(C)C)cc2)cc1	HTT aggregate inconclusive
O=C(NC(=S)Nc1ccc(N2CCCC2)cc1)c1ccccc1[N+](=O)[O-]	PNC inhibitor -83.0 (no result: IMPase inh, HTT ATP protect)
CCCc1nc2ccccc2c(C(=O)OCC(=O)Nc2ccc(S(=O)(=O)N3CCOCC3)cc2)c1CC	HTT aggregate inconclusive, NPSR antag 10µM
CCc1nnc2c(NCc3ccc(F)cc3)nc3ccccc3n12	none (no result: HTT aggregate, PNC inhibitor, HTT ATP protect, NPSR antag, ALOX12 inhib)
CCCC1(C(=O)OC)C=C2C(=C(C(C)C)C(=O)C2C)CN1 (stereo not drawn)	none (no result: HTT aggregate, PNC inhibitor, IMPase inh, NPSR antag)
O=c1[nH]nnc2sc3c(c12)CCCC3	HTT aggregate 11µM
COC1CC2CCC(C)[C@](O)(O2)C(=O)C(=O)N2CCCCC2C(=O)OC(C(C)CC2CCC(O)C(OC)C2)CC(=O)C(C)/C=C(/C)C(O)C(OC)C(=O)C(C)CC(C)C=CC=C/C=C\1C (stereo partly drawn)	none (no result: PNC inhibitor, IMPase inh, NPSR antag, ALOX12 inhib)
COc1cc2c3nnc(-c4ccc(F)cc4)c-3cn(Cc3cccc(C)c3)c2cc1OC	none
COc1ccc2nc3oc(C(=O)N4CCN(c5cccc(Cl)c5)CC4)cc3cc2c1	PNC inhibitor -87.4

Assay outcomes deposited in PubChem BioAssay by National Center for Advancing Translational Sciences (NCATS).
